High-throughput results (PubChem BioAssay)
Many of the other results were omitted from the sample, so hits are more common in it than they were.
PD-1 reverse act: activators reversing PD-1 mediated T-cell inhibition | 29,000 tested, under 10 active | primary human CD4 T cells, PD-L1 beads, CellTiter-Glo 96 h | activation, % (no concentration beside the values); call rule not given here;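 also: 0% = median vehicle wells and 100% = positive control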
NOMO-1 viab: STK33 inhibitor candidate reducing NOMO-1 cell viability; NOMO-1 AML viability, CellTiter-Glo luminescence, 72 h; inhibition, % (test concentration not listed); 37,000 tested, 7.5% active; AID 2330; in the data active = inhibition above about 80%
STK33 inh: blocks human STK33 kinase activity | Q9BYT3 | ADP-Glo luminescence, MBP substrate | inhibition, % at 12.5 µM | 27,000 tested, 0.44% active | AID 2322; in the data active = inhibition above about 20%
Target sequence (Q9BYT3 whole entry, looked up): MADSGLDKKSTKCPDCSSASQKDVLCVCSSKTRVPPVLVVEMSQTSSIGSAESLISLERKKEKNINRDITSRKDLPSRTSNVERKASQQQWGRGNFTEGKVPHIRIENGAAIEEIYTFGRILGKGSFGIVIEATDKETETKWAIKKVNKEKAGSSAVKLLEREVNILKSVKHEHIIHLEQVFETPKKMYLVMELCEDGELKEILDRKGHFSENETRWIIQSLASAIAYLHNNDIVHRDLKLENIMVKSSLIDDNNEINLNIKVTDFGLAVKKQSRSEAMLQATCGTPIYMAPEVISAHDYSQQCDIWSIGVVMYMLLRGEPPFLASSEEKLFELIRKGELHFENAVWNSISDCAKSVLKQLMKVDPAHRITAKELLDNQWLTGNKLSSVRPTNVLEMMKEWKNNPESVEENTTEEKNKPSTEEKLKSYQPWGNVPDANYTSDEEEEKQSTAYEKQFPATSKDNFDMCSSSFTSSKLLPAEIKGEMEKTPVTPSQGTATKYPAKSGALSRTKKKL
The depositor's hits bear a star; nt = no result given.

SMILES | PD-1 reverse act | NOMO-1 viab | STK33 inh
CCc1ccc(C(Nc2cc(C)ccn2)c2ccc3ccc(C)nc3c2O)cc1 (stereo not given) | nt | 89.2* | 0.6
Ic1cccc(CSc2nnc(-c3ccncc3)o2)c1 | 2.3 | -4.1 | 3.1
COc1cc(O)c(C(=O)c2c(C)cc(O)cc2OC)c(O)c1 | -12.4 | 121.1* | -3.3
C[C@@H]1CCCCO[C@H](CN(C)C(=O)Nc2ccc(C(F)(F)F)cc2)[C@@H](C)CN([C@H](C)CO)C(=O)c2cc(NS(=O)(=O)c3ccccc3)ccc2O1 | nt | 69.9 | 2.5
C[C@@H]1CN([C@H](C)CO)C(=O)Cc2cc(NC(=O)Nc3cccc4ccccc34)ccc2O[C@H]1CN(C)Cc1ccccc1 | nt | 8.0 | 3.1
C[C@@H]1CCCCO[C@@H](CN(C)C(=O)NC2CCCCC2)[C@@H](C)CN([C@H](C)CO)C(=O)c2cc(NC(=O)Nc3ccc(C(F)(F)F)cc3)ccc2O1 | -0.1 | 99.5* | 1.7
C[C@H](CO)N1C[C@H](C)[C@H](CN(C)S(=O)(=O)c2ccc(F)cc2)Oc2ccc(NS(=O)(=O)c3ccccc3)cc2C1=O | -2.8 | 7.0 | -0.2
Cc1noc(C)c1S(=O)(=O)Nc1ccc2c(c1)C(=O)N([C@H](C)CO)C[C@@H](C)[C@@H](CN(C)Cc1ccc(C(=O)Nc3ccccc3N)cc1)O2 | -2.8 | 107.9* | nt
CCOC(=O)c1ccc(-c2coc3cc(OC(C)=O)c(CC)cc3c2=O)o1 | 0.3 | 6.6 | nt
C[C@H]1CN([C@@H](C)CO)C(=O)c2cccc(NC(=O)c3ccc(-c4nccs4)cc3)c2O[C@@H]1CN(C)Cc1ccc(C(=O)O)cc1 | 0.8 | 8.2 | nt
CC(C)(C)Nc1cccccc1=NCc1ccccc1 | -3.5 | 91.9* | nt
C[C@@H]1CN([C@@H](C)CO)C(=O)c2cc(NC(=O)Nc3cccc4ccccc34)ccc2O[C@H]1CN(C)S(=O)(=O)c1ccccc1 | nt | 12.8 | nt
C[C@H]1CN([C@@H](C)CO)C(=O)c2cccc(NC(=O)c3cnccn3)c2O[C@H]1CN(C)S(C)(=O)=O | nt | -14.1 | nt
Cc1cc(C(=O)Nc2cccc3c2O[C@H](CN(C)Cc2ccc(Oc4ccccc4)cc2)[C@@H](C)CN([C@@H](C)CO)C3=O)n(C)n1 | -2.0 | 69.8 | nt
Cn1c(SCC(=O)Nc2ccc(F)cc2)nnc1-c1ccc([N+](=O)[O-])cc1 | 0.5 | 1.3 | 26.5*
CSc1cccc(NC(=O)CSc2nnnn2-c2ccccc2)c1 | -0.6 | 22.7 | 1.2
CC(C)(C)c1ccc(C(O)CCCN2CCC(C(O)(c3ccccc3)c3ccccc3)CC2)cc1 (stereo not given) | -21.2 | 141.7* | 0.5
Cc1ccc(S(=O)(=O)N(C)C[C@@H]2Oc3ccc(NS(=O)(=O)c4ccc(F)cc4)cc3CC(=O)N([C@@H](C)CO)C[C@@H]2C)cc1 | 0.0 | 25.7 | -0.3
C[C@H]1CN([C@@H](C)CO)C(=O)c2cccc(NC(=O)NC3CCCCC3)c2O[C@@H]1CN(C)C(=O)Nc1ccc(C(F)(F)F)cc1 | -4.6 | 100.0* | nt
Nc1nnc(SC/C=C/CSc2nnc(N)s2)s1 | 0.3 | -0.3 | 0.8
CCn1c(SCC(=O)N2CCOCC2)nnc1-c1c[nH]c2ccccc12 | nt | -5.7 | 0.6
COc1ccccc1-c1cc(=O)c2c(O[C@@H]3O[C@H](CO)[C@@H](O)[C@H](O)[C@H]3O)cc(OC)c(OC)c2o1 | -0.1 | 19.9 | -1.8
Cc1ccc(N(C(C)C(=O)Nc2cccc(F)c2)S(C)(=O)=O)cc1 (stereo not given) | -1.5 | -5.5 | 1.1
Cc1nn(Cc2cccc(C(=O)NC(=O)Nc3ccc(Cl)cc3)c2)c(C)c1Br | 2.5 | 106.9* | nt
Cc1ccc2cc(S(=O)(=O)NCc3ccco3)ccc2c1 | -5.2 | 4.1 | 14.9
SMILES | PD-1 reverse act | NOMO-1 viab | STK33 inh
Cc1c(C#N)c2ccccc2n1CC(=O)NCCc1c[nH]c2ccccc12 | nt | 18.1 | 3.0
CC(C)NC(=O)N(C)C[C@@H]1OCCCC[C@@H](C)Oc2ccc(NC(=O)CCCN(C)C)cc2C(=O)N([C@H](C)CO)C[C@@H]1C | nt | 11.5 | 4.0
CC(C)NC(=O)Nc1cccc2c1O[C@@H](CN(C)Cc1ccc(Cl)c(Cl)c1)[C@H](C)CN([C@H](C)CO)C2=O | -2.4 | 63.0 | nt
Cc1cc2c(c(=O)n1CCN1CCOCC1)C(c1cccc(F)c1)C(C#N)=C(N)O2 (stereo not given) | -0.8 | -1.4 | nt
C[C@H]1CN([C@@H](C)CO)C(=O)c2cc(NC(=O)CCCN(C)C)ccc2O[C@H]1CN(C)C(=O)Nc1ccc(F)cc1 | 0.7 | 4.9 | nt
COc1cccc(NC(=O)CN(c2cc(Cl)c(Cl)cc2Cl)S(C)(=O)=O)c1 | 0.5 | 40.4 | -2.1
CC(C)NC(=O)N(C)C[C@H]1Oc2ccc(NC(=O)Cc3ccccc3)cc2C(=O)N([C@H](C)CO)C[C@H]1C | -0.7 | -5.1 | nt
Cc1cc[n+](CCOc2ccc(N)cc2)cc1 | 0.7 | 12.0 | nt
CCOc1ccccc1C(=O)Nc1ccc(S(=O)(=O)Nc2ccccn2)cc1 | -1.8 | -26.4 | 24.5*
Cc1noc(C)c1S(=O)(=O)Nc1ccc2c(c1)C(=O)N([C@@H](C)CO)C[C@@H](C)[C@@H](CN(C)Cc1ccc(C(=O)Nc3ccccc3N)cc1)O2 | -1.4 | 107.5* | nt
CC(C)NC(=O)Nc1ccc2c(c1)CC(=O)N([C@H](C)CO)C[C@H](C)[C@H](CN(C)Cc1ccc(C(=O)Nc3ccccc3N)cc1)O2 | -0.6 | 125.7* | nt
C[C@H]1CN([C@@H](C)CO)C(=O)Cc2cc(NC(=O)c3ccncc3)ccc2O[C@H]1CN(C)Cc1ccc(-c2ccccc2)cc1 | nt | 89.1* | 0.1
COc1ccccc1NC(=O)c1c(NC(=O)Cc2ccc([N+](=O)[O-])cc2)sc(C)c1C | -1.7 | 7.0 | -2.8
O=C(CC1(O)C(=O)Nc2ccc(Cl)cc21)c1ccccn1 (stereo not given) | 0.7 | 42.7 | -0.9
C[C@H](CO)N1C[C@H](C)[C@H](CN(C)Cc2ccc(C(=O)Nc3ccccc3N)cc2)Oc2ccc(NC(=O)c3ccncc3)cc2CC1=O | -3.3 | 127.7* | nt
COc1ccc(-c2nc3cc(C(C)C)ccc3o2)cc1NC(=O)COc1ccc(C)cc1 | 0.0 | 19.1 | -2.8
C[C@H]1CN([C@@H](C)CO)C(=O)c2cccc(NS(=O)(=O)c3ccccc3)c2O[C@H]1CN(C)Cc1ccc(C(=O)Nc2ccccc2N)cc1 | 0.1 | 119.6* | nt
O=C(O)CCSc1nc2ccccc2s1 | nt | 16.9 | -0.3
COc1ccc(S(=O)(=O)N(C)C[C@@H]2Oc3ccc(NC(=O)Cn4cnnn4)cc3C(=O)N([C@@H](C)CO)C[C@@H]2C)cc1 | 0.9 | 10.6 | -3.7
C[C@@H]1CN([C@H](C)CO)C(=O)c2cc(NC(=O)CCN3CCOCC3)ccc2O[C@H]1CN(C)Cc1ccncc1 | 0.4 | -2.5 | nt
C[C@H]1CN([C@@H](C)CO)C(=O)c2cccc(NC(=O)CCCCCC(=O)Nc3ccccc3N)c2O[C@H]1CN(C)CC1CCCCC1 | 1.6 | 51.6 | nt
C[C@H]1CN([C@@H](C)CO)C(=O)c2cccc(NS(=O)(=O)c3cccs3)c2O[C@H]1CN(C)S(=O)(=O)c1ccc(F)cc1 | 2.1 | 20.7 | nt
COc1ccc(-c2nnc(SCC(=O)Nc3cccc(C)c3C)o2)cc1 | 0.5 | -10.6 | 1.4
C[C@@H]1CN([C@@H](C)CO)C(=O)c2cc(NC(=O)CCCN(C)C)ccc2O[C@H]1CN(C)Cc1ccc(C(F)(F)F)cc1 | -0.2 | -10.8 | nt
C[C@@H]1CN([C@@H](C)CO)C(=O)c2cccc(NS(C)(=O)=O)c2O[C@@H]1CN(C)Cc1ccc(C(=O)Nc2ccccc2N)cc1 | -0.9 | 122.9* | nt
C[C@@H]1CN([C@@H](C)CO)C(=O)c2cccc(NC(=O)Nc3ccc4c(c3)OCO4)c2O[C@@H]1CN(C)Cc1ccc(C(=O)O)cc1 | 1.9 | -0.3 | nt
CC(C)NC(=O)Nc1ccc2c(c1)C(=O)N([C@@H](C)CO)C[C@H](C)[C@@H](CN(C)Cc1ccc(C(F)(F)F)cc1)O2 | 2.2 | 9.9 | -0.3
C[C@@H]1CN([C@@H](C)CO)C(=O)c2cc(NC(=O)Nc3ccccc3)ccc2O[C@@H]1CN(C)Cc1ccc(C(F)(F)F)cc1 | -1.0 | 97.5* | 1.5
CCC(Sc1ncccn1)C(=O)Nc1c(C)cccc1C (stereo not given) | -0.8 | 13.3 | -2.1
